Among the data in PubChem BioAssay AID1347426 (Functional Genomics Laboratory (NCATS/FGL), 2020) are median seed-adjusted z-score values, retold here.

The campaign covered roughly 31,000 sequences. About 1,400 (4.5%) were called active.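 The calls were made as follows: active = median seed-adjusted z-score above 1 or below -1; inactive = the rest.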 Many of the other results were omitted from the sample, so actives are more common in it than they were.

This assay is described as follows: Novel Modifiers of Survival Motor Neuron (SMN) Protein: Gene Identification via Genome-wide siRNA Screen.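 Also: luminescence tracks full-length SMN protein made from the SMN2 reporter.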 The settings on record: HEK293T SMN2-luciferase reporter, siRNA knockdown, 72 h; actives lie on both sides. In outline: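 HEK293T cells stably carrying an SMN2 promoter/splicing cassette–luciferase reporter were reverse-transfected with 1 pmol siRNA per well (druggable-genome library, 3 siRNAs per gene) and grown 72 h at 37 °C. Luminescence, normalized to negative-control siRNA and log10-transformed, was scored as MAD.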
A general note: In a reporter assay the amount or activity of a reporter protein is the signal.
In the case of GCACGAAGCUUUCCCUGGATT against KRT78, the median seed-adjusted z-score is 0.306 (inactive).
The result for AGCUUUUGUUGAGAGUUCATT against YY1 reads 1.94 (active).
As to GGAUCUAUAGUGAUUGUCATT against TFRC, the median seed-adjusted z-score was 0.019 (inactive).
AAUAUUUGCUGUUCGUCAATT against MOCS2: the median seed-adjusted z-score was 0.0327 (inactive).
The result for GGUUGCCCAUCUUACUCUATT against ZNF470 reads -1.26 (active).
The result for GACUAUAACUUCCCGAAAATT against SYT11 reads 0.29 (inactive); that for GGCGUACGGUGAGAACAUUTT against ATP1B1, 0.971 (inactive); that for GGAGUUCUGUAACUCACUUTT against SLC38A2, -1.04 (active).
Under CAGUUCAAGUGACCAUUGATT against CD300LF stands -0.264 (inactive); under CCCUUAAUUUUGUAACAGATT against SLC7A6, -0.0877 (inactive).
For UGGAGUAUCCUAUCAUGUATT against MGST3, the median seed-adjusted z-score was -0.0509 (inactive).
CCAUUAAGAAUGCUAAUAUTT against ABCB10: the median seed-adjusted z-score is -0.1 (inactive).
Regarding GCAGCAUCAAUGUCUGGAATT against SLC6A8, the median seed-adjusted z-score is -0.0673 (inactive).
Take GGAGUUAGCACUAACAUAATT against NUP98: the median seed-adjusted z-score is 0.168 (inactive).
CGAGAGUAAUUUGAAGAAUTT against SIGMAR1: the median seed-adjusted z-score is -1.4 (active).
For the sequence CAAACGUGGACUGUCCAAATT against CA4, the median seed-adjusted z-score was 0.0549 (inactive).
For CAACAGCGAUUUGAUGGAATT against ERO1L, the median seed-adjusted z-score was -0.251 (inactive).
AGACAAGUAUGUGAGGAAUTT against BTN2A2: the median seed-adjusted z-score is -0.0599 (inactive).
For the sequence CGAUGGGUCUGUGCACAAATT against TGM2, the median seed-adjusted z-score is 0.413 (inactive).
As to GCACCGAGCUUUACAGUGUTT against LARP1, the median seed-adjusted z-score was 0.251 (inactive).
Consider CGAUGGAGAUGUUUCGGGATT against KCNA2, for which the median seed-adjusted z-score was -1.03 (active).
Under UCCUUUAACUCGACAGUCATT against DRG2 stands -0.175 (inactive).
The result for CCAAGGAGGUGCACUAUAATT against FHL1 reads 0.574 (inactive).
Under GAUGCAAACUAGUCCUGAATT against MLC1 stands -0.284 (inactive); under GUGUCUGGAUUUUCACUGATT against F11, -0.0319 (inactive).
Consider AGGGCUAUCUGGUAUCUGUTT against SNRPF, for which the median seed-adjusted z-score was -2.66 (active).
As to GCUGAUCUAUCACAAACCATT against SERPINA2, the median seed-adjusted z-score is 0.285 (inactive).
Under CCACCAACGAAUACGUCUATT against PRKCSH stands -0.0512 (inactive); under GGAUAUUAAGGACAGGAAATT against RAN, -3.09 (active).
Under GGUCUGCACUCAUCACUAUTT against MGAT4A stands 0.134 (inactive); under CAUUGAACGCAGUCCCUUUTT against FLNC, 0.00217 (inactive).
For AGCUCAAGAAGUACACCAATT against CHST12, the median seed-adjusted z-score is 0 (inactive).
For CCUUCUACAGGAUCUCCAATT against ADRA1A, the median seed-adjusted z-score was -1.06 (active).
On to GAGUAUCCAUCGGUAUCUATT against ZBTB11, for which the median seed-adjusted z-score is -0.105 (inactive).
For GCUGUGAUCUCAUGGAUCATT against KLHL3, the median seed-adjusted z-score was -0.237 (inactive).
On to CGCGUUCUUCGAUAUGGUATT against PCDHGB6, for which the median seed-adjusted z-score is 0.34 (inactive).
Turning to GGACAAGAACGGAAUUUCATT against SCLY, the median seed-adjusted z-score is 0.00396 (inactive).
On to GGUCAACGAUGACAACCGATT against ITGB4, for which the median seed-adjusted z-score is -0.226 (inactive).
For GAAUAUUGCAAUAGACUUATT against ZNF678, the median seed-adjusted z-score was 0.172 (inactive).
Take GCAAGUUGGAGAACGAGUATT against MED8: the median seed-adjusted z-score was -1.61 (active).
The result for AGAUCAAGUUUGCCCUAAATT against HDGF2 reads 0 (inactive); that for GGAACAAGUAUUUAGGAAATT against CAPSL, -0.168 (inactive); that for GACAUAUAAUGACAUAGAUTT against TRAK1, 0.298 (inactive).
For the sequence GAAUCUACAGGAAACGAGATT against SETD8, the median seed-adjusted z-score is -1.52 (active).
Consider GGCUUGAAGUAUGGAAAAATT against QRICH1, for which the median seed-adjusted z-score is -1.04 (active).
For GGGUCAUUCUAUGGGCAAATT against OGFOD2, the median seed-adjusted z-score was 0.493 (inactive).
For the sequence GGAUCCUUACUUCUUGUCATT against COQ2, the median seed-adjusted z-score is -0.0121 (inactive).
CCCUAGGCCUUUUACGAAATT against RAG1: the median seed-adjusted z-score was -1.35 (active).
Regarding GCCCUGAUUUGUGCAAUGATT against PPP1R16B, the median seed-adjusted z-score is -0.892 (inactive).
As to CACUGUAACGACUUCCUUATT against CCIN, the median seed-adjusted z-score was 0.0472 (inactive).
With CCCUCUAACUGCUCGGAUATT against DNASE2, the median seed-adjusted z-score is -1.23 (active).
On to GCAACGUGGACAUUGGUGATT against SOX10, for which the median seed-adjusted z-score is -0.255 (inactive).
The result for GGAAGAACAUGACAACCAATT against IFIT1 reads -0.489 (inactive); that for GGAACGAAGAGAACUAGAATT against OFD1, 0 (inactive).
With CUCUUGUACCAGUUCCUGATT against SLC25A35, the median seed-adjusted z-score was -0.762 (inactive).
Regarding CACGGUAUAUGUUAGAGUATT against DSG3, the median seed-adjusted z-score is 0 (inactive).
As for GCCUCAGUUUGAAAUUGUUTT against TBRG1, the median seed-adjusted z-score is -1.47 (active).
GAAUGGUCCUAAAACACCATT against NFE2L2: the median seed-adjusted z-score is -0.596 (inactive).
For GGGUUUAACUUUCAGAGAUTT against VN2R1P, the median seed-adjusted z-score was -0.25 (inactive).
With GCGGGACAGAAGUUAGAUATT against HCCS, the median seed-adjusted z-score is 0.00254 (inactive).
Under CGACAUGAUCUCCUACUCATT against ABLIM2 stands -0.26 (inactive); under GCCUCUAUUUGAUAAGCGATT against NAP1L1, 0.263 (inactive); under CCAUCGAUGUCUCUGCUAUTT against ABCA1, -1.27 (active).
On to CAUAGAUUCUGUACGGCAATT against MPP5, for which the median seed-adjusted z-score is 0.429 (inactive).
With CCACGUACCCUUCAUCAAATT against KIF11, the median seed-adjusted z-score was -0.381 (inactive).
For CUUGUGUUCUGAGAAUACATT against KRT83, the median seed-adjusted z-score is 1.15 (active).
On to CCACGUUCACCAAGAUCUUTT against RBM38, for which the median seed-adjusted z-score was 0.0358 (inactive).
Take GGCUGAAAUUGUAACCCUATT against TPD52L3: the median seed-adjusted z-score was 0.552 (inactive).
Consider GGGUCACACUAUUUCGUGUTT against ARIH1, for which the median seed-adjusted z-score was -0.443 (inactive).
On to GCCUUUGGUUCGCAAGUUUTT against DYRK2, for which the median seed-adjusted z-score was 0 (inactive).
The result for GGAUUACAGUGUCCAAAGATT against ADRA1A reads -1.06 (active).
The result for UCACGUCACUACUUAAAAATT against ZNF644 reads 0.389 (inactive); that for ACAACAUGAAGGUCCUCUATT against THY1, -1.1 (active); that for GCUCCAUCAUCGUUGCAUUTT against SYPL2, 0.233 (inactive).
As for GAUUCCGUCUAAUCCUAGATT against C5, the median seed-adjusted z-score is 0.153 (inactive).
Turning to CCCUCUUUGGUCUAACUCATT against HOXA3, the median seed-adjusted z-score was 0.315 (inactive).
In the case of CCGCUUCACAGGUAGUUAATT against NUP93, the median seed-adjusted z-score is 1.01 (active).
The result for GCAAGUCGUCUAUUCAGAATT against RRAGD reads 0.313 (inactive).
With CCUCAGUUGGAGUUUCUAATT against TBCEL, the median seed-adjusted z-score was 0.567 (inactive).
The result for GCCUCUUAAUUUACCAGAATT against OGN reads 0.0889 (inactive); that for GGGUUGGUGUGAUUGGAGUTT against LOC647743, -0.203 (inactive).
Turning to GAGAGAAAAGGGUCACAAATT against GPR61, the median seed-adjusted z-score was 0 (inactive).
Under CAUCCUCAUUUGAAACCGUTT against CREBL1 stands -0.348 (inactive); under GGAUGUGCACUCUCAUUGATT against COPA, -0.807 (inactive); under AGACAGUGUGGGUCCUGGATT against CD300E, 0.337 (inactive).
As to GUGGGUAACUGGAACAAAATT against MFGE8, the median seed-adjusted z-score is 0.0367 (inactive).
With AGCCUGUGAUGACUACAGATT against MGP, the median seed-adjusted z-score is -0.0854 (inactive).
With GGAUGGGCAUGUUGAGAGATT against NUDT9, the median seed-adjusted z-score was 0.277 (inactive).
In the case of CUGUAUGGGUGGUCAAUCATT against ABCA1, the median seed-adjusted z-score is -1.27 (active).
For the sequence GAGCAGAACCGCAUCAUAUTT against UCN, the median seed-adjusted z-score is -0.472 (inactive).
The result for GGCUUCUACUGGUGUCUGATT against PIGR reads -0.35 (inactive); that for CAUUGAGACCUAUCUGCUATT against MYH11, 0 (inactive); that for GGAUGUUGUUUAUCGAGGATT against MED21, -1.3 (active).
Regarding CCAUAGCAGUAAUGAUACATT against GRIN3A, the median seed-adjusted z-score was 0.241 (inactive).
Turning to CCAUGAUACUCCACUCCCATT against GUCA2A, the median seed-adjusted z-score is 0.121 (inactive).
Take GGUGGAGACAUUUACAUCUTT against CREB3L1: the median seed-adjusted z-score is 0.708 (inactive).
GGUUAGGGCUUGACCCAAATT against HIBADH: the median seed-adjusted z-score was 0.234 (inactive).
CCACAUUGGUUACCACUAATT against ITGAV: the median seed-adjusted z-score was 1.17 (active).
With CCAUCAACAUCGCAGAUGATT against ABHD11, the median seed-adjusted z-score is -0.189 (inactive).
For the sequence GGGACUCUGUAUUCCCUCUTT against WFDC2, the median seed-adjusted z-score is -0.466 (inactive).
As to CCACUGAAUAUGUGCAGAATT against FBP2, the median seed-adjusted z-score was 0 (inactive).
Consider GAGUGGAAGUCAUACCCUATT against TTLL3, for which the median seed-adjusted z-score was -0.194 (inactive).
Take GGAUGACUACAGGCAAGAATT against GPA33: the median seed-adjusted z-score was 0.138 (inactive).
With GUUGUUCCUUUGUAUCCAATT against DHX32, the median seed-adjusted z-score was -0.12 (inactive).
GCGAAUCCAGGAUCAAGAATT against TRIP4: the median seed-adjusted z-score was -0.0385 (inactive).
As to CAUCAUGACAUGUAUGAUUTT against PAFAH1B3, the median seed-adjusted z-score is -0.381 (inactive).
On to AGAAAGUGUACGACCCAAATT against NUCB1, for which the median seed-adjusted z-score is 0.232 (inactive).
As for CUCUUAUGUUGGAUAUGUATT against USP14, the median seed-adjusted z-score is 0 (inactive).
